Measurements from PubChem BioAssay (NCATS).
Records with an inconclusive call do not appear. The source made the active and inactive calls. The call rests on the fitted dose curve; in most records, active means well fitted curve in the direction sought with a large enough effect; inconclusive means small, poorly fitted or top-dose-only effect, or another doubt; inactive means no such curve, though single readings can be large; an effect the other way counts as inactive or inconclusive. *1 amine or outer side, *2 acyl side, *3 side chain or, on linkers, in order; H or OH if unused. Where a SMILES comes first, the peptide text is derived from it. Bridges are numbered along the chain shown (N, C = ends). [ ]: non-standard residue; d: D form. The star is where a group is joined. ξ: configuration not given here. X10 = NC1=NCCC(C(N[*:1])C(=O)[*:2])N1; ΔAla(3-NHCONH2) = NC(=O)NC=C(N)C(=O)O; ξβ3hOrn = NCCCC(N)CC(=O)*; Dap = NC[CH](N)C(=O)O

Experiments:
[1] = test system: UISO; test: qHTS assay to identify novel small-molecules to repurpose for Merkel cell carcinoma treatment (AID 1296009); details: MCC and control cell lines, CellTiter-Glo viability, 72 h; series mostly up to 46 µM; further: nearly all actives have a fitted effect of over 60% in size
Procedure, shortened: (§1)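 Cell viability, measured as CellTiter-Glo luminescence, was normalized between DMSO and no-cell wells. The cells had been exposed to 8- or 11-point compound dilutions for 72 hr at 37 degree celsius.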

[2] = test system: WaGa; test: as above; details: MCC and control cell lines, CellTiter-Glo viability, 72 h; series mostly up to 46 µM
Procedure, shortened: as §1

[3] = test system: C33A; test: Primary qHTS to identify gynecologic anti-cancer compounds using libraries of approved drugs and bioactive compounds (AID 1345084); details: Gynecologic cancer cell panel viability, ATPlite luminescence, 48 h; series mostly up to 57.5 µM; further: nearly all actives have a fitted effect of over 55% in size
Procedure, shortened: (§2)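 Cell viability after 48 h drug treatment, ATPlite luminescence readout; five doses.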

[4] = test system: CAOV3; test: as above; details: Gynecologic cancer cell panel viability, ATPlite luminescence, 48 h; series mostly up to 57.5 µM
Procedure, shortened: as §2

[5] = test system: CASKI; test: as above; details: Gynecologic cancer cell panel viability, ATPlite luminescence, 48 h; series mostly up to 57.5 µM
Procedure, shortened: as §2

[6] = test system: Es-2; test: as above; details: Gynecologic cancer cell panel viability, ATPlite luminescence, 48 h; series mostly up to 57.5 µM
Procedure, shortened: as §2

[7] = test system: HeLa; test: as above; details: Gynecologic cancer cell panel viability, ATPlite luminescence, 48 h; series mostly up to 57.5 µM
Procedure, shortened: as §2

[8] = test system: Hek293T; test: as above; details: Gynecologic cancer cell panel viability, ATPlite luminescence, 48 h, control line for the selectivity index; series mostly up to 57.5 µM
Procedure, shortened: as §2

[9] = test system: JEG-3; test: as above; details: Gynecologic cancer cell panel viability, ATPlite luminescence, 48 h; series mostly up to 57.5 µM
Procedure, shortened: as §2
On the % scale 0 is the no-effect control and ±100 the full control effect.

COC(=O)c1c(Cl)c(Cl)c(C(=O)OC)c(Cl)c1Cl
inactive: Potency [1] | Potency [2] | Potency [3] | Potency [4] | Potency [5] | Potency [6] | Potency [7] | Potency [8] | Potency [9]

C[N+]1(CC2COC(c3ccccc3)(c3ccccc3)O2)CCCCC1 (configuration not stated)
inactive: Potency [1] | Potency [2] | Potency [3] | Potency [4] | Potency [5] | Potency [6] | Potency [7] | Potency [8] | Potency [9]

Nc1ccc(C(=O)OCC(O)CO)cc1 (configuration not stated)
inactive: Potency [1] | Potency [2] | Potency [3] | Potency [4] | Potency [5] | Potency [6] | Potency [7] | Potency [8] | Potency [9]

Cc1nc(C2CCCCC2)c(-c2ccc(S(N)(=O)=O)c(F)c2)o1
inactive: Potency [1] | Potency [2] | Potency [3] | Potency [4] | Potency [5] | Potency [6] | Potency [7] | Potency [8] | Potency [9]

C[C@H]1NCc2cc(-c3ccc4c(=O)c(C(=O)O)cn(C5CC5)c4c3OC(F)F)ccc21
inactive: Potency [1] | Potency [2] | Potency [3] | Potency [4] | Potency [5] | Potency [6] | Potency [7] | Potency [8] | Potency [9]

CCOC(=O)c1ccc(OCCN2C[C@H](O)[C@@H](O)[C@H](O)[C@H]2CO)cc1
inactive: Potency [1] | Potency [2] | Potency [3] | Potency [4] | Potency [5] | Potency [6] | Potency [7] | Potency [8] | Potency [9]

Cc1ncc([N+](=O)[O-])n1C
inactive: Potency [1] | Potency [2] | Potency [3] | Potency [4] | Potency [5] | Potency [6] | Potency [7] | Potency [8] | Potency [9]

CC(C)C[C@@H]1[C@H](c2ccccc2)OC(=O)N1CCCN1CCCCCC1
inactive: Potency [1] | Potency [2] | Potency [3] | Potency [4] | Potency [5] | Potency [6] | Potency [7] | Potency [8] | Potency [9]

CCCC(CCC)(C(=O)OCC)C(=O)OCC
inactive: Potency [1] | Potency [2] | Potency [3] | Potency [4] | Potency [5] | Potency [6] | Potency [7] | Potency [8] | Potency [9]

COc1cc(C(=O)NC2CCCNC2)cc(OC)c1OC (configuration not stated)
inactive: Potency [1] | Potency [2] | Potency [3] | Potency [4] | Potency [5] | Potency [6] | Potency [7] | Potency [8] | Potency [9]

CC1(C)S[C@@H]2[C@H](NC(=O)C(c3ccccc3)S(=O)(=O)O)C(=O)N2[C@H]1C(=O)O (some centres not stated)
inactive: Potency [1] | Potency [2] | Potency [3] | Potency [4] | Potency [5] | Potency [6] | Potency [7] | Potency [8] | Potency [9]

CCCC(=O)OCOC(=O)C1=C(C)NC(C)=C(C(=O)OC)C1c1cccc(Cl)c1Cl (configuration not stated)
inactive: Potency [1] | Potency [2] | Potency [3] | Potency [4] | Potency [5] | Potency [6] | Potency [7] | Potency [8] | Potency [9]

O=C(COCCOCCOCC(=O)Nc1c(I)cc(I)c(C(=O)O)c1I)Nc1c(I)cc(I)c(C(=O)O)c1I
inactive: Potency [1] | Potency [2] | Potency [3] | Potency [4] | Potency [5] | Potency [6] | Potency [7] | Potency [8] | Potency [9]

NCCCC(N)CC(=O)NCC1NC(=O)C(CO)NC(=O)C(N)CNC(=O)C(C2CCN=C(N)N2)NC(=O)C(=CNC(N)=O)NC1=O (stereo not drawn) (H-[Dap]S[Dap](ξβ3hOrn)[ΔAla(3-NHCONH2)][X10]; lactam 1-C; configuration not given here)
inactive: activity change, negative = cytotoxicity [1] 24.3% [at 0.597 µM] | activity change, negative = cytotoxicity [2] 13.5% [at 0.597 µM] | activity change, negative = cytotoxicity [3] 15.1% [at 0.462 µM] | activity change, negative = cytotoxicity [4] 10.4% [at 0.462 µM] | activity change, negative = cytotoxicity [5] 9.08% [at 0.462 µM] | activity change, negative = cytotoxicity [6] -0.941% [at 0.462 µM] | activity change, negative = cytotoxicity [7] -1.14% [at 0.462 µM] | activity change, negative = cytotoxicity [8] -1.45% [at 0.462 µM] | activity change, negative = cytotoxicity [9] 1.16% [at 0.462 µM]

CC(=O)O[C@@H]1CC2C3CCc4cc(OC(=O)c5ccccc5)ccc4C3CCC2(C)[C@H]1OC(C)=O (some centres not stated)
inactive: Potency [1] | Potency [2] | Potency [3] | Potency [4] | Potency [5] | Potency [6] | Potency [7] | Potency [8] | Potency [9]

COc1cc(C=O)ccc1O
inactive: Potency [1] | Potency [2] | Potency [3] | Potency [4] | Potency [5] | Potency [6] | Potency [7] | Potency [8] | Potency [9]

Cc1ccc(C(=O)C(=O)O)cc1C
inactive: Potency [1] | Potency [2] | Potency [3] | Potency [4] | Potency [5] | Potency [6] | Potency [7] | Potency [8] | Potency [9]

CCC(C(=O)NC(=O)NC(C)=O)c1ccccc1 (configuration not stated)
inactive: Potency [1] | Potency [2] | Potency [3] | Potency [4] | Potency [5] | Potency [6] | Potency [7] | Potency [8] | Potency [9]

CC(C)C(=O)OCc1cccc(OC(=O)[C@@H]2N3C(=O)[C@@H](NC(=O)Cc4ccccc4)[C@H]3SC2(C)C)c1
inactive: Potency [1] | Potency [2] | Potency [3] | Potency [4] | Potency [5] | Potency [6] | Potency [7] | Potency [8] | Potency [9]

NC(=O)NS(=O)(=O)c1ccc(Cl)cc1
inactive: Potency [1] | Potency [2] | Potency [3] | Potency [4] | Potency [5] | Potency [6] | Potency [7] | Potency [8] | Potency [9]

CCO[C@H](Cc1ccc(OCCc2ccc(OS(C)(=O)=O)cc2)cc1)C(=O)O
inactive: Potency [1] | Potency [2] | Potency [3] | Potency [4] | Potency [5] | Potency [6] | Potency [7] | Potency [8] | Potency [9]

O=C(O)[C@H](O)[C@@H](O)[C@H](O[C@@H]1O[C@H](CO)[C@H](O)[C@H](O)[C@H]1O)[C@H](O)CO
inactive: Potency [1] | Potency [2] | Potency [3] | Potency [4] | Potency [5] | Potency [6] | Potency [7] | Potency [8] | Potency [9]

OC(CCCN1CCCCC1)(c1ccccc1)c1ccccc1
inactive: Potency [1] | Potency [2] | Potency [3] | Potency [4] | Potency [5] | Potency [6] | Potency [7] | Potency [8] | Potency [9]
